{
  "source": "the supplement of paper PMC4894684",
  "note": "“And” between values parts separate entries of the source, which are not always exact repeats. Equal entries are not always repeated. Structures can show the parent of a compound that is named as a salt. ± gives the standard deviation of the averaged measurements.",
  "data": [
    {"system": "Toxoplasma gondii RH (in HFF)", "test": "parasite growth relative to the screen mean (all compounds = 100%); higher = less inhibition of parasite growth", "conditions": "5 µM; 72 h; oxygen 21 %", "how_it_was_run": "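RH β-Gal–GFP Toxoplasma at MOI 1:5 was used to infect confluent human foreskin fibroblasts in 96-well plates within 2 h of pin-transferring compounds to 5 µM final. After 72 h at 21% O2, parasite number was determined by CPRG β-Gal assay against standard curves on the same plate. Growth is relative to the screen mean and averaged over two screens, with all compounds = 100%.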", "values": [
      {"smiles": "CCCn1c(=O)[nH]c2nc(-c3ccc(S(=O)(=O)O)cc3)[nH]c2c1=O", "parasite growth": "112 ± 5.7%"},
      {"smiles": "CN1CC(=O)N=C1NC(=O)Nc1cccc(Cl)c1", "note": "[Fenobam]", "parasite growth": "134 ± 5.3%"},
      {"smiles": "CN1[C@@H]2CC[C@H]1C[C@@H](OC(=O)c1c[nH]c3ccccc13)C2", "note": "[Tropisetron hydrochloride]", "parasite growth": "106 ± 3.1%"},
      {"smiles": "COC(=O)[C@H]1[C@H]2C[C@H]3c4[nH]c5ccccc5c4CCN3C[C@H]2CC[C@@H]1O", "note": "[Rauwolscine hydrochloride]", "parasite growth": "167 ± 41%"},
      {"smiles": "CC1(c2ccccc2)OC(C(=O)O)=CC1=O", "note": "(stereo not drawn) [Acifran]", "parasite growth": "114 ± 2.4%"},
      {"smiles": "CC1Nc2ccc(Cl)cc2S(=O)(=O)N1", "note": "(stereo not drawn)", "parasite growth": "105 ± 84%"},
      {"smiles": "O=C(O)C=C1CCCc2ccccc2C1O", "note": "(stereo not drawn)", "parasite growth": "112 ± 16%"},
      {"smiles": "Cc1cc(C)c(/C=C2\\C(=O)Nc3ccccc32)[nH]1", "parasite growth": "198 ± 12%"},
      {"smiles": "COc1ccc(CCN(C)CCCN2CCc3cc(OC)c(OC)cc3CC2=O)cc1OC", "note": "[Zatebradine hydrochloride]", "parasite growth": "103 ± 1.8%"},
      {"smiles": "NCCCCNCCCN", "note": "[Spermidine trihydrochloride]", "parasite growth": "90.6 ± 7.8%"},
      {"smiles": "c1ccc(CN(CC2=NCCN2)c2ccccc2)cc1", "note": "[Antazoline hydrochloride]", "parasite growth": "114 ± 25%"},
      {"smiles": "COc1ccc(Cl)cc1NC(=O)Nc1cc(C)nc2ccccc12", "parasite growth": "52.7 ± 30%"},
      {"smiles": "O=S(=O)(NCCNC/C=C/c1ccc(Br)cc1)c1cccc2cnccc12", "note": "[H 89 dihydrochloride]", "parasite growth": "26.2 ± 27%"},
      {"smiles": "COC(=O)C1=C(C)NC(C)=C([N+](=O)[O-])[C@H]1c1ccccc1C(F)(F)F", "parasite growth": "153 ± 8.1%"},
      {"smiles": "N[C@@H](Cn1ccc(=O)n(Cc2ccccc2C(=O)O)c1=O)C(=O)O", "parasite growth": "108% and 93.5%"},
      {"smiles": "CN(C)CCCCSC(=N)N", "parasite growth": "93.3 ± 15%"},
      {"smiles": "CCCCCCCC/C=C\\CCCCCCCC(=O)N[C@@H](CO)Cc1ccc(O)cc1", "parasite growth": "171 ± 11%"},
      {"smiles": "CN(Cc1cnc2nc(N)nc(N)c2n1)c1ccc(C(=O)N[C@@H](CCC(=O)O)C(=O)O)cc1", "note": "[Methotrexate]", "parasite growth": "161 ± 27%"},
      {"smiles": "COc1cccc(CCc2ccccc2OCC[C@@H]2C[C@@H](O)CN2C)c1", "parasite growth": "53.4 ± 25%"},
      {"smiles": "COc1ccc2[nH]cc(CCNC(C)=O)c2c1", "note": "[Melatonin]", "parasite growth": "84.8 ± 3.7%"},
      {"smiles": "COc1ccccc1N1CCN(CC(O)COc2cccc3ccccc23)CC1", "note": "(stereo not drawn) [Naftopidil hydrochloride]", "parasite growth": "118.7 ± 0.3%"},
      {"smiles": "O=C(O)c1ccccc1Nc1cccc(OCc2ccc3ccccc3n2)c1", "note": "[SR 2640 hydrochloride]", "parasite growth": "135 ± 9.3%"},
      {"smiles": "COc1ccc(NC(=O)c2ccc(-c3ccc(-c4noc(C)n4)cc3C)cc2)cc1N1CCN(C)CC1", "parasite growth": "< 0%"},
      {"smiles": "CS(=O)(=O)c1ccc(Cn2c3c(c4cc(F)cc(F)c42)CCCC3CC(=O)O)cc1", "note": "(stereo not drawn)", "parasite growth": "120 ± 6.7%"},
      {"smiles": "Nc1ncnc2c1ncn2[C@@H]1O[C@H](CO)C[C@H]1O", "note": "[Cordycepin]", "parasite growth": "122 ± 20%"},
      {"smiles": "O=C1NC(=O)c2cc(Nc3ccc(F)cc3)c(Nc3ccc(F)cc3)cc21", "parasite growth": "171 ± 51%"},
      {"smiles": "Cc1noc(NS(=O)(=O)c2cccc3c(N(C)C)cccc23)c1C", "parasite growth": "59.8 ± 11%"},
      {"smiles": "O=C(Nc1ccccc1)C12CC1C(=NO)c1ccccc1O2", "note": "(stereo not drawn)", "parasite growth": "77.3 ± 29%"},
      {"smiles": "CCN(Cc1ccncc1)C(=O)C(CO)c1ccccc1", "note": "(stereo not drawn) [Tropicamide]", "parasite growth": "111 ± 11%"},
      {"smiles": "N[C@H]1CCN(O)C1=O", "parasite growth": "94.9 ± 34%"},
      {"smiles": "c1cc2c(cc1C1CCCCC1)c1c3n2CCNC3CCC1", "note": "(stereo not drawn) [Tetrindole mesylate]", "parasite growth": "13.2 ± 2.2%"},
      {"smiles": "Clc1ccc(-c2nc3sccn3c2/C=N/OCc2ccc(Cl)c(Cl)c2)cc1", "parasite growth": "110 ± 8.4%"},
      {"smiles": "COc1ccccc1N1CCN(CCN2C(=O)c3ccccc3C(C)(C)C2=O)CC1", "note": "[ARC 239 dihydrochloride]", "parasite growth": "108 ± 47%"},
      {"smiles": "Oc1cc(O)cc(/C=C/c2ccc(O)c(O)c2)c1", "note": "[Piceatannol]", "parasite growth": "145 ± 42%"},
      {"smiles": "CCc1nn(CCCN2CCN(c3cccc(Cl)c3)CC2)c(=O)n1CCOc1ccccc1", "note": "[Nefazodone hydrochloride]", "parasite growth": "139 ± 7.4%"},
      {"smiles": "Nc1ncn([C@H]2C[C@H](O)[C@@H](CO)O2)c(=O)n1", "note": "[Decitabine]", "parasite growth": "119 ± 9.9%"},
      {"smiles": "COCCNC(=O)COc1ccc(OCCNC[C@H](O)COc2ccccc2)cc1", "note": "[ZD 7114 hydrochloride]", "parasite growth": "123 ± 7%"},
      {"smiles": "Cn1ccc2cc(NC(=O)Nc3cccnc3)ccc21", "parasite growth": "129 ± 6.5%"}
    ]}
  ]
}
